JMJD2A Tudor – qHTS Assay for Inhibitors of JMJD2A-Tudor Domain | Lysine-specific demethylase 4A (Homo sapiens), O75164 | AlphaScreen JMJD2A-Tudor / H3K4me3 peptide binding | Potency, µM (series often up to 114 µM), for the others: at the highest dose activity change, negative = inhibition, most hits filed as inhibitors | 390,000 tested, 4.4% active | AID 504339, 2011; also: % is scaled to controls: 0 for no effect and ±100 for the full control effect; nearly all actives have a fitted effect of over 50% in size
GLS inh – qHTS for Inhibitors of Glutaminase (GLS). Glutaminase kidney isoform, mitochondrial (Homo sapiens), O94925. GLS enzymatic activity, qHTS titration. Potency, µM (top dose mostly 45.5 µM), for inactives: at the top dose activity change, negative = inhibition, most hits filed as inhibitors. 410,000 tested, 0.21% active. AID 624170, 2012; also: % is scaled to controls: 0 for no effect and ±100 for the full control effect
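hKGA; 45 mM KH2PO4 pH 8.2 + 0.02% Tween-20; cpd via pin tool; 1 mM Gln soln; GluOx/HRP/Amplex Red; RT 30 min; fluor. t0 & final.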
HP1b chromo inh – HTS for Inhibitors of HP1-beta Chromodomain Interactions with Methylated Histone Tails. Chromobox protein homolog 1 (Homo sapiens), P83916. AlphaScreen HP1-beta / biotin-H3K9me3 peptide binding. Potency, µM (doses to about 114 µM), for the others: at the highest dose activity change, negative = inhibition, hits mostly inhibitors. 390,000 tested, 0.56% active; also: nearly all actives have a fitted effect of over 70% in size
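HP1-beta protein (50 nM final) preincubated 30 min at room temperature with biotinylated H3(1-18)K9me3 peptide (50 nM) in PBS pH 7.4, 0.01% Tween-20, then compound added for 30 min. AlphaScreen streptavidin donor/nickel chelate acceptor beads (10 ug/mL final), 30 min dark, luminescence read.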
L3MBTL1 block – qHTS Assay for the Inhibitors of L3MBTL1. Lethal(3)malignant brain tumor-like protein 1 (Homo sapiens), Q9Y468. AlphaScreen L3MBTL1–H3K9me1 peptide binding. Potency, µM (doses to about 57.1 µM), for inactives: at the highest dose activity, negative = inhibition, most hits filed as inhibitors. 230,000 tested, 0.66% active. AID 485360, 2010; also: % is scaled to controls: 0 for no effect and ±100 for the full control effect; nearly all actives have a fitted effect of over 60% in size
Target sequence (Q9Y468 whole entry, looked up): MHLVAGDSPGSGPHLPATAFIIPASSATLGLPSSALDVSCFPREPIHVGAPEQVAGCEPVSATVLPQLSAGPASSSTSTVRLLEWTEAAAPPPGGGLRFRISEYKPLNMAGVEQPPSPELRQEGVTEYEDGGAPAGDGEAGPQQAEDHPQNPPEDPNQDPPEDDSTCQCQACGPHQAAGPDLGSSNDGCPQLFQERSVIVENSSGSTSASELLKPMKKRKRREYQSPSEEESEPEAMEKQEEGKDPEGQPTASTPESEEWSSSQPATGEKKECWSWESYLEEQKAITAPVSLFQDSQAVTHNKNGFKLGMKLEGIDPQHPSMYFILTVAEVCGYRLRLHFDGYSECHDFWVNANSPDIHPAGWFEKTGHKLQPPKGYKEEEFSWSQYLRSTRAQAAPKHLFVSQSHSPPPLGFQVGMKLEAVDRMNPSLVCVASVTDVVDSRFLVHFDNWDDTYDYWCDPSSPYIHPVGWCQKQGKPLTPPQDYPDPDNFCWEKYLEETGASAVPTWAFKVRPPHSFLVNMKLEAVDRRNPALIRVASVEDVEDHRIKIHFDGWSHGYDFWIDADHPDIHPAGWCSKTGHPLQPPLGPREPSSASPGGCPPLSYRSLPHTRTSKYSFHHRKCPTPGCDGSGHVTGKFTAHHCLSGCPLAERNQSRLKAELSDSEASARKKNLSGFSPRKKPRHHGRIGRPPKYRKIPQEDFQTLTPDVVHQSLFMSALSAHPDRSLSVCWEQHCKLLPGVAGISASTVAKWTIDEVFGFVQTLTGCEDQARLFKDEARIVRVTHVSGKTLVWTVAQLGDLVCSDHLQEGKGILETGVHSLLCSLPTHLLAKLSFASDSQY
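Displacement of a biotinylated histone H3(1-15) peptide monomethylated at Lys9 (75 nM) from L3MBTL1 (50 nM) was measured by AlphaScreen after a 30 min room-temperature compound incubation; cefsulodin titration served as intraplate control.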
G9a block – qHTS Assay for Inhibitors of Histone Lysine Methyltransferase G9a. G9a H3K9 monomethylation, AlphaScreen, 2 h. Potency, µM (top dose mostly 102 µM), for inactives: at the highest dose activity, negative = inhibition, actives largely listed as inhibitors. 350,000 tested, 8.8% active. AID 504332, 2011; also: % is scaled to controls: 0 for no effect and ±100 for the full control effect; nearly all actives have a fitted effect of over 75% in size
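Chemiluminescent proximity detection of H3K9 monomethylation, read after 10 min bead incubation in the dark. Reaction: 20 nM G9a, 500 nM biotin-H3K9 peptide, 20 uM SAM cofactor, 2 h, room temperature, following 15 min enzyme-compound preincubation.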
BAZ2B inh – qHTS Assay for Inhibitors of BAZ2B | Potency, µM (doses to about 114 µM), inactives show at the top dose activity change, negative = inhibition, hits mostly inhibitors | 360,000 tested, 4.4% active | Bromodomain adjacent to zinc finger domain protein 2B (Homo sapiens), Q9UIF8 | AlphaScreen BAZ2B-H3K14Ac peptide displacement | AID 504333, 2011; also: % is scaled to controls: 0 for no effect and ±100 for the full control effect; nearly all actives have a fitted effect of over 60% in size
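BAZ2B (50 nM) with biotin-H3(5-23)K14Ac peptide (50 nM) in PBS pH 7.4, 0.01% Tween-20, preformed 30 min, then compound 30 min at room temperature; top concentration 110uM. AlphaScreen streptavidin donor/nickel chelate acceptor beads (10 ug/mL final), 20 min dark, signal read.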
An asterisk follows results filed as active; ? = inconclusive; · = no result shown; ! = not confirmed by another sample; [ ] = another dose, or the depositor's remark. The list is not random: actives were taken first. Their share in the collection is about 10%. Calls follow the shape of the dose curve; as a rule, active = well fitted curve in the direction sought with a large enough effect; inconclusive = small, poorly fitted or top-dose-only effect, or another doubt; inactive = no such curve, though single readings can be large; an effect the other way counts as inactive or inconclusive. Potency is read from the fitted curve at half-maximal effect.

SMILES	JMJD2A Tudor	GLS inh	HP1b chromo inh	L3MBTL1 block	G9a block	BAZ2B inh
O=C(NCn1cnccc1=O)c1ccccc1	-12%	1%	8%	·	24%[12.7 µM]	3%
CCc1ccc(S(=O)(=O)c2nnn3c2nc(NCCc2ccccc2)c2sccc23)cc1	-15%	7%	7%	·	8%[59 µM]	-17%
CN(CCOc1ccc(Cl)cc1)C(=O)CNS(=O)(=O)c1ccc(N(C)C)c([N+](=O)[O-])c1	?	1%	-13%	-8%	40µM*	?
CCOC(=O)C1CCCN(C(=O)Cn2ncn3c(cc4sc(CC)cc43)c2=O)C1 (stereo not given)	4%	2%	34%	·	-24%[59 µM]	4%
O=C1C(=O)N(CCN2CCOCC2)C(c2ccccc2F)/C1=C(\O)c1ccc(S(=O)(=O)N2CCOCC2)cc1 (stereo not given)	-15%	-4%	10%	·	50µM*	-23%
CCCC(=O)Nc1sc(C)c(C)c1C#N	-12%	-1%	-6%	-1%	45µM*	-23%
O=c1[nH]c(CN2CCCC2)nc2sc3c(c12)CCC3	?	1%	8%	9%	40µM*	?
Cc1ccc(-n2c(=O)c3c(cnn3C)n(CC(=O)Nc3c(C)cccc3C)c2=O)cc1	-1%	0%	15%	·	3%[59 µM]	1%
CCc1nc2ccc(C(=O)NCCc3ccco3)cc2nc1CC	-21%	-12%	53%	·	-28%	-25%[57.1 µM]
Cc1cc2c(=O)cc(-c3ccccc3)oc2c(C(=O)O)c1C	·	4%	·	·	·	·
COc1cccc(/C=C/c2nc(C#N)c(NCCc3ccc(OC)c(OC)c3)o2)c1	-24%	11%	-1%	·	-39%[59 µM]	-33%
COc1cccc(C(=O)Nc2nc(-c3nnn(-c4ccccc4C(F)(F)F)c3C)ns2)c1	-12%	6%	39%	·	17%[59 µM]	2%
CCOC(=O)c1[nH]c(C)c(CCC(=O)Nc2ccccc2OCC)c1C	-28%	-14%	6%[57 µM]	·	-27%[59 µM]	-1%
CCOc1cc(C(=O)NCCc2csc(-c3ccc(C)cc3)n2)cc(OCC)c1OCC	-7%	1%	17%[57 µM]	·	18%[59 µM]	7%
CC1Cc2ccccc2N1Cc1nc2cc(C(F)(F)F)ccc2c(=O)[nH]1 (stereo not given)	?	16%	3%	-9%	?	?
CCC(=O)N(CC)C1=C(O)c2ccccc2C(=O)C1=O	5.6µM*	8%	?	-11%	1µM*	45µM*
Cc1ccc2nc(-c3ccccn3)c(Nc3ccccc3C)n2c1	45µM*!	11%	-21%	·	?	20µM*
COc1ccc(C(CC(=O)O)NC(=O)COc2cc(C)ccc2C)cc1OC (stereo not given)	-13%	1%	4%	·	32µM*	·
O=C(NCCc1ccc(Cl)cc1)c1nnc(Cc2ccc(Cl)cc2Cl)o1	-14%	4%	6%	·	6%[59 µM]	-2%
CCCCCC(=O)Nc1ccc(N2CCOCC2)c(S(=O)(=O)Nc2ccc(OC)cc2)c1	-15%	3%	10%	-1%	11µM*	9%
CCc1ccc(NC(=O)c2sc3ncnc(N(C)C4CCCCC4)c3c2C)cc1	-15%	-6%	30%	·	5%[59 µM]	-7%
CCSc1nc(N)c(C#N)c(-c2ccccc2Cl)c1C#N	1%	-6%	59%	·	16µM*	11%
CC(=O)Oc1cccc(/C=c2\sc3nc(-c4ccco4)nn3c2=O)c1	50µM*	-13%	0%	?	?	-35%
COCCNCC(=O)N1CCCCCC1	3.5µM*	1%	-29%	?	8.9µM*	50µM*
S=C(Nc1cccc(Cl)c1)N(CCCN1CCCC1)Cc1cccn1Cc1ccc(Cl)cc1	32µM*	0%	-18%	·	35µM*	?
SMILES	JMJD2A Tudor	GLS inh	HP1b chromo inh	L3MBTL1 block	G9a block	BAZ2B inh
Cc1ccc(Nc2nc(-c3c(C)nc4ccccn34)cs2)cc1	?	20%	5%	0%	?	-38%
COc1ccc(CNC(=O)CSc2nnc(C)c3c(C)n(-c4ccccc4)nc23)c(OC)c1	-11%	2%	-8%	·	-29%[59 µM]	-20%
CCc1ccc(/C(C)=N/NC(=O)CNC(=O)/C=C/c2ccco2)cc1	22µM*	0%	22µM*	·	·	·
S=c1[nH]nc(-c2ccc3ccccc3n2)n1Cc1ccccc1	-17%	-11%	29%	2%	?	5%
N#Cc1nc(Cc2cccc3ccccc23)oc1NCc1ccc(F)cc1	?	-3%	?	-17%	25µM*	?
Cc1cc(S(=O)(=O)Nc2c(C(=O)O)[nH]c3ccccc23)ccc1F	-21%	106%	19%	0%	?	-8%
N#C/C(=C\c1ccc(Cl)c([N+](=O)[O-])c1)c1ccccn1	?	-6%	?	-8%[11.4 µM]	?	?
COc1ccc(C2Nc3ccccc3C(=O)N2Cc2ccccc2)cc1COc1ccc(C)cc1 (stereo not given)	-14%	·	·	·	·	·
O=C(OCc1cc2ccccc2[nH]c1=O)c1cccs1	-3%	-11%	37%	7%	20µM*	8%
Cc1ccc(S(=O)(=O)CCC(=O)Nc2sccc2C#N)cc1	0%	-4%	31%	10%	25µM*	9%
NS(=O)(=O)c1ccc(NC(=O)c2csnn2)cc1	89µM*	-10%	?	·	22µM*	-16%
Cc1ccc(-n2nnnc2CNC(=O)c2ccccc2)cc1C	-14%	-2%	28%[57 µM]	·	2%[59 µM]	8%
COc1ccc(OC)c(C2C(C(=O)c3cccs3)=C(O)C(=O)N2CCN(C)C)c1 (stereo not given)	-24%	24%	24%	2%	50µM*	12%
COC1OC(CO)C(OC2OC(C(=O)O)C(OC3OC(COS(=O)(=O)O)C(OC4OC(C(=O)O)C(OC5OC(CO)C(OC6OC(C(=O)O)C(OC7OC(COS(=O)(=O)O)C(OC8OC(C(=O)O)=C[C@H](O)C8OS(=O)(=O)O)C(O)C7NC(C)=O)[C@@H](O)C6O)C(O)C5NC(C)=O)[C@@H](O)C4O)C(O)C3NC(C)=O)[C@@H](O)C2O)C(O)C1NC(C)=O (stereo not given in full)	·	13%	·	·	?	·
O=C(c1ccc(Cl)cc1)n1nc(-c2ccco2)nc1NCc1cccs1	8%	1%	6%	·	3%[59 µM]	-4%
O=C(CSc1nc2ccccc2o1)N/N=C/c1ccc(O)c(O)c1	16µM*	?	?	·	?	45µM*
CCOC(=S)SCC(=O)N1CCc2ccccc2C1C1C(=O)CC(C)(C)CC1=O (stereo not given)	-26%	-5%	25%	14%	?	?

Bioassay records: PubChem BioAssay, National Center for Advancing Translational Sciences (NCATS)
